Reference: the supplement of paper PMC9694430

Experiments:
Test in all cases: thermal shift delta Tm vs DMSO control; higher = stronger stabilization (binding)
Settings in all cases: 12.5 µM; protein concentration 2 µM
LOC_OS01G57100-cb003 = test system: LOC_OS01G57100-cb003
Outline: (§1)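 Purified, E. coli-expressed rice kinase domain constructs were tested by differential scanning fluorimetry in 96-well plates: 19.5 μl of 2 μM kinase in 100 mM potassium phosphate pH 7.5, 150 mM NaCl, 10% glycerol, 5 × SYPRO Orange, plus compound in DMSO. Fluorescence was read from 25°C to 95°C at 0.05°C/s. Melting temperatures came from Boltzmann fits, and the shift is the triplicate mean relative to protein with DMSO alone.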

LOC_OS01G60330-cb001 = test system: LOC_OS01G60330-cb001
Outline: as §1

LOC_OS01G60700-cb002 = test system: LOC_OS01G60700-cb002
Outline: as §1

LOC_OS01G63280-cb003 = test system: LOC_OS01G63280-cb003
Outline: as §1

LOC_OS01G67340-cb003 = test system: LOC_OS01G67340-cb003
Outline: as §1

LOC_OS01G70970-cb002 = test system: LOC_OS01G70970-cb002
Outline: as §1

LOC_OS02G07810-cb001 = test system: LOC_OS02G07810-cb001
Outline: as §1

LOC_OS02G08530-cb003 = test system: LOC_OS02G08530-cb003
Outline: as §1

LOC_OS02G14120-cb001 = test system: LOC_OS02G14120-cb001
Outline: as §1

LOC_OS02G17970-cb001 = test system: LOC_OS02G17970-cb001
Outline: as §1

LOC_OS02G45750-cb003 = test system: LOC_OS02G45750-cb003
Outline: as §1

LOC_OS02G54510-cb004 = test system: LOC_OS02G54510-cb004
Outline: as §1

LOC_OS03G04050-cb001 = test system: LOC_OS03G04050-cb001
Outline: as §1

LOC_OS03G12390-cb001 = test system: LOC_OS03G12390-cb001
Outline: as §1

LOC_OS03G27990-cb004 = test system: LOC_OS03G27990-cb004
Outline: as §1

LOC_OS03G50450-cb001 = test system: LOC_OS03G50450-cb001
Outline: as §1

LOC_OS03G50810-cb003 = test system: LOC_OS03G50810-cb003
Outline: as §1

LOC_OS04G35114-cb001 = test system: LOC_OS04G35114-cb001
Outline: as §1

LOC_OS04G38480-cb003 = test system: T1, LOC_OS04G38480-cb003
T1 sequence (whole entry): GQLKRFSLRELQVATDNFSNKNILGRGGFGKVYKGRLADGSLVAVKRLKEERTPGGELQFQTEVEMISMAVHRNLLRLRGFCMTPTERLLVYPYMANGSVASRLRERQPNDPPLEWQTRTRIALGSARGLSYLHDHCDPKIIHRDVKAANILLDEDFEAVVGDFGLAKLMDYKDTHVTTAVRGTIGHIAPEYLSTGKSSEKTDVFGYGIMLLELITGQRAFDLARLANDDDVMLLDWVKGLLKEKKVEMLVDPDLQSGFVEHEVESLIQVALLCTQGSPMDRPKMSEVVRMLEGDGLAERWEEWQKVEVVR
Outline: as §1

LOC_OS04G41100-cb001 = test system: T2, LOC_OS04G41100-cb001
T2 sequence (whole entry): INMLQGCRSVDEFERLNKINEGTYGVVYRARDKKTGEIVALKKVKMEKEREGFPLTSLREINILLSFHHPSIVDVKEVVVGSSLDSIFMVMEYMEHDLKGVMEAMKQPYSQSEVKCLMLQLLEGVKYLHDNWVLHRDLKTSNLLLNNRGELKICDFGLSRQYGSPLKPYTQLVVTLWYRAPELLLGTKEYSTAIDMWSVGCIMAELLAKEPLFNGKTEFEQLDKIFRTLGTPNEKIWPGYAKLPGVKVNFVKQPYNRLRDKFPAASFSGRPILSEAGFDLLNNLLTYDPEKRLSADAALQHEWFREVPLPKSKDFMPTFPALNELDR
Outline: as §1

| Structure (SMILES) | thermal shift delta Tm (LOC_OS01G57100-cb003) [°C] | thermal shift delta Tm (LOC_OS01G60330-cb001) [°C] | thermal shift delta Tm (LOC_OS01G60700-cb002) [°C] | thermal shift delta Tm (LOC_OS01G63280-cb003) [°C] | thermal shift delta Tm (LOC_OS01G67340-cb003) [°C] | thermal shift delta Tm (LOC_OS01G70970-cb002) [°C] | thermal shift delta Tm (LOC_OS02G07810-cb001) [°C] | thermal shift delta Tm (LOC_OS02G08530-cb003) [°C] | thermal shift delta Tm (LOC_OS02G14120-cb001) [°C] | thermal shift delta Tm (LOC_OS02G17970-cb001) [°C] | thermal shift delta Tm (LOC_OS02G45750-cb003) [°C] | thermal shift delta Tm (LOC_OS02G54510-cb004) [°C] | thermal shift delta Tm (LOC_OS03G04050-cb001) [°C] | thermal shift delta Tm (LOC_OS03G12390-cb001) [°C] | thermal shift delta Tm (LOC_OS03G27990-cb004) [°C] | thermal shift delta Tm (LOC_OS03G50450-cb001) [°C] | thermal shift delta Tm (LOC_OS03G50810-cb003) [°C] | thermal shift delta Tm (LOC_OS04G35114-cb001) [°C] | thermal shift delta Tm (LOC_OS04G38480-cb003) [°C] | thermal shift delta Tm (LOC_OS04G41100-cb001) [°C] |
| --- | --- | --- | --- | --- | --- | --- | --- | --- | --- | --- | --- | --- | --- | --- | --- | --- | --- | --- | --- | --- |
| COc1cc2c(Oc3ccc4[nH]c(C)cc4c3F)ncnc2cc1OCCCN1CCCC1 [Cediranib (AZD2171)] | 0.31 | 1.14 | 0.79 | 0.02 | 0.06 | 0.42 | 0.2 | 0.41 | 0.33 | 0.26 | 1.17 | -0.01 | 0.25 | 1.5 | 0.44 | -0.12 | 2.04 | 5.53 | 0.23 | 0.71 |
| CNc1nc(-c2ccc3c(N)n[nH]c3c2)cc(N2C[C@@H](C(=O)NC3CCCCC3)CC[C@H]2C)n1 | 2.04 | 0.28 | 2.12 | 0.81 | -0.04 | 0.71 | 1.63 | 1.27 | 0.75 | 1.01 | 0.45 | 0.92 | 0.58 | 0.25 | 0.2 | 0.38 | 0.87 | 0.5 | 1.14 | 0.66 |
| Cn1c(=O)c(F)c(Nc2ccc(I)cc2F)c2c(=O)n(C[C@@H](O)CO)cnc21 | 3.09 | 1.03 | 1.02 | 0.11 | 0.29 | 0.22 | 1.5 | 0.9 | 0.98 | 1.05 | 1.03 | 0.28 | 0.51 | 0.07 | 0.21 | 0.15 | 0.78 | 0.35 | 0.83 | 0.43 |
| Clc1ccc(C2(c3ccc(-c4cn[nH]c4)cc3)CCNCC2)cc1 | 1.65 | 0.98 | 0.54 | 0.22 | -0.1 | 0.01 | 1.21 | 0.59 | 0.25 | 1.03 | -0.2 | 0.04 | 0.31 | 0.47 | 0.05 | 0.32 | 0.32 | 0.57 | 0.33 | 0.38 |
| O=S(=O)(NCCNC/C=C/c1ccc(Br)cc1)c1cccc2cnccc12 | 1.34 | 0.45 | 0.98 | 0.58 | -0.25 | 0.05 | 1.39 | 0.72 | 0.95 | 0.98 | 0.56 | 0.32 | 0.25 | 0.22 | 0.02 | 0.46 | 0.01 | 0.54 | 0.79 | 0.63 |
| N#Cc1ccc(-c2c(-c3ncn[nH]3)sc(N3CCOCC3)c2C#N)c(F)c1 | 0.86 | 1.05 | 1.22 | 0.44 | 0.56 | 0.2 | 0.75 | 0.69 | 1.41 | 1.24 | 1.03 | 0.27 | 0.35 | 0.25 | 0.22 | 0 | 0.37 | 0.45 | 1.64 | 0.49 |
| COc1cc2c(Oc3ccc(NC(=O)C4(C(=O)Nc5ccc(F)cc5)CC4)cc3F)ccnc2cc1OCCCN1CCOCC1 | 0.61 | 1.45 | 0.58 | 0.93 | 3.45 | 2.5 | 1.74 | 1.31 | 7.45 | 0.62 | 3.41 | 2.08 | 0.79 | 0.18 | 0.69 | 0.65 | 3.35 | 3.93 | 3.42 | 1.7 |
| COc1cc2ncnc(Nc3ccc(F)c(Cl)c3)c2cc1NC(=O)/C=C/CN1CCCCC1 | 2.23 | 2.36 | 1.39 | 0.37 | 1.76 | 0.52 | 1.55 | 1.7 | 0.41 | 1.92 | 1.69 | 0.71 | 1.08 | 0.21 | 1.04 | 1.79 | 0.95 | 1.15 | 1.53 | 0.71 |
| CCn1c(N)c(C(=O)NC)c(=O)c2ccc(C#CC(C)(O)COC)nc21 (stereo not given) | 0.95 | 1.02 | 1.1 | 0.41 | 0.38 | 1.97 | 0.99 | 1.25 | 1.34 | 0.48 | 1.5 | -0.18 | 0.43 | 1.63 | 0.43 | 0.79 | 0.85 | 1.56 | 0.68 | 0.29 |
| Cc1cc(CN2CCN(c3c(Br)cnc4nc(-c5ccc(N6CCN(C)CC6)cc5)[nH]c34)CC2)no1 | 0.54 | 3.22 | 0.17 | 0.23 | 1.36 | 1.3 | 0.7 | 0.33 | 4.66 | 0.14 | 11.1 | 0.56 | 0.42 | 2.08 | 1.47 | 4.97 | 4 | 3.09 | 2.28 | 0.48 |
| O=C1Nc2ccc(CN3C(=O)CSC3=O)cc2/C1=C/c1cc(CN2CCOCC2)c[nH]1 | 0.8 | 0.38 | 0.05 | 0.05 | 0.83 | 0.36 | -0.68 | 2.55 | 9.24 | -0.08 | 2.91 | 0.28 | 0.58 | 4.37 | 0.63 | 0.68 | 2 | 3.48 | 3.05 | 0.46 |
